Results from PubChem BioAssay (NCI).
The panel holds about 79,000 compounds, 15% with a hit somewhere; the sample as a whole holds those more often. Calls of active or inactive are those of the source. Cut-off read from the data, not from the text of the source: active = growth inhibition above about 70%; inactive = the rest.

What was measured:
[1] = NCI Yeast Anticancer Drug Screen. Data for the wt1 strain (AID 149);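 note: 0% = growth of vehicle-treated wt1 cultures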; conditions: S. cerevisiae wt1 strain (SPY 50644) growth inhibition, stronger effect = higher value
Procedure, shortened: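 The wt1 strain was treated with compounds, and growth was compared with vehicle-treated cultures to give inhibition.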

[2] = NCI Yeast Anticancer Drug Screen. Data for the rad50EPP+ strain (AID 151);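 note: 0% = growth of vehicle-treated control cultures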; conditions: S. cerevisiae rad50 mutant strain, stronger effect = higher value
Procedure, shortened: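 Read-out is yeast growth inhibition relative to vehicle; cells used were the rad50EPP+ strain.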

[3] = NCI Yeast Anticancer Drug Screen. Data for the mgt1 strain (AID 153); conditions: S. cerevisiae mgt1 mutant growth inhibition, stronger effect = higher value
Procedure, shortened: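 Measured: inhibition of mgt1 yeast growth by compound, normalized to vehicle-treated cultures.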

[4] = NCI Yeast Anticancer Drug Screen. Data for the rad50 strain (AID 155);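 note: 0% = growth of vehicle-only cultures of the same strain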; conditions: S. cerevisiae rad50 strain growth inhibition, stronger effect = higher value
Procedure, shortened: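 Cells are treated with compound, grown, and their growth is then scored against vehicle-only cultures of the same repair-deficient yeast strain.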

[5] = NCI Yeast Anticancer Drug Screen. Data for the mec2-1 strain (AID 157); conditions: S. cerevisiae mec2-1 strain, stronger effect = higher value
Procedure, shortened: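 Using mec2-1 yeast: add compound, measure growth, express inhibition versus vehicle-treated cultures.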

[6] = NCI Yeast Anticancer Drug Screen. Data for the rad14 strain (AID 159);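 note: 0% = growth of vehicle-treated control cultures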; conditions: S. cerevisiae rad14 strain growth inhibition, stronger effect = higher value
Procedure, shortened: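 Readout: yeast growth inhibition, referenced to vehicle-only cultures. Strain bears a defined alteration in DNA damage repair.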

[7] = NCI Yeast Anticancer Drug Screen. Data for the sgs1 mgt1 strain (AID 161);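 note: 0% = growth of cultures given vehicle only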; conditions: S. cerevisiae sgs1 mgt1 strain, stronger effect = higher value
Procedure, shortened: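 This yeast growth screen uses a strain with defined DNA-repair lesions; compound-treated growth is compared with vehicle-treated growth.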

[8] = NCI Yeast Anticancer Drug Screen. Data for the CLN2oe strain (AID 163);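 note: 0% = growth of vehicle-only control cultures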; conditions: S. cerevisiae CLN2oe strain, stronger effect = higher value
Procedure, shortened: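 Whole-cell yeast growth assay. A strain engineered for altered cell-cycle control received compound, and inhibition relative to vehicle-treated cultures was recorded.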

[9] = NCI Yeast Anticancer Drug Screen. Data for the cln2 rad14 strain (AID 165);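 note: 0% = growth equal to vehicle treated cultures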; conditions: S. cerevisiae cln2 rad14 strain, stronger effect = higher value
Procedure, shortened: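 Yeast strain cln2 rad14, bearing defects in cell cycle control and DNA repair, serves as the test system; values reflect growth inhibition compared with vehicle.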

[10] = NCI Yeast Anticancer Drug Screen. Data for the bub3 strain (AID 167); conditions: S. cerevisiae bub3 mutant strain, stronger effect = higher value
Procedure, shortened: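 Part of a panel of yeast mutants defective in DNA damage repair or cell cycle regulation. Each strain is grown with compound, and inhibition is calculated relative to solvent-treated cultures.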

[11] = NCI Yeast Anticancer Drug Screen. Data for the wt2 strain (AID 169);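 note: 0% = growth of vehicle-treated yeast cultures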; conditions: S. cerevisiae wt2 strain growth inhibition, stronger effect = higher value
Procedure, shortened: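 Treated yeast vs. vehicle-treated yeast: growth inhibition determined.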

[12] = NCI Yeast Anticancer Drug Screen. Data for the mlh1 strain (AID 171);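 note: 0% = growth of vehicle-treated control cultures of the same strain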; conditions: S. cerevisiae mlh1 strain growth inhibition, stronger effect = higher value
Procedure, shortened: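 A yeast strain with a defined genetic lesion serves as the test organism. Cultures receive compound or vehicle, and growth is measured.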

[13] = NCI Yeast Anticancer Drug Screen. Data for the sgs1 strain (AID 173);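 note: 0% = growth of vehicle-only control cultures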; conditions: S. cerevisiae sgs1 mutant, stronger effect = higher value
Procedure, shortened: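 A genetically defined yeast mutant is incubated with the test compound, and its growth is compared to that of the same strain given vehicle.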

[14] = NCI Yeast Anticancer Drug Screen. Data for the mlh1 rad18 strain (AID 175); conditions: S. cerevisiae mlh1 rad18 strain growth inhibition, stronger effect = higher value
Procedure, shortened: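 Steps: expose repair-defective yeast to compound; measure growth; express inhibition against vehicle-treated controls.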

[15] = NCI Yeast Anticancer Drug Screen. Data for the rad18 strain (AID 177); conditions: S. cerevisiae rad18 mutant growth inhibition, stronger effect = higher value
Procedure, shortened: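 Measured value is growth inhibition of a yeast strain bearing a DNA repair alteration, referenced to vehicle-treated cells.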

[16] = at 5.0 µM (retest, dose inferred, filed as 0.5)
[17] = at 50.0 µM (retest, dose inferred, filed as 5.0)

Measured: growth inhibition

Cc1nc2ccc(N=NN(C)C)cc2[nH]1
inactive: [1]; at 1.2 µM 13% | [1]; at 3.7 µM 6% | [1]; at 11.0 µM 7% | [1]; at 33.0 µM 25% | [2]; at 1.2 µM 13% | [2]; at 3.7 µM 14% | [2]; at 11.0 µM 8% | [2]; at 33.0 µM 51% | [3]; at 1.2 µM 2% | [3]; at 3.7 µM 3% | [3]; at 11.0 µM 15% | [4]; at 1.2 µM 22% | [4]; at 3.7 µM 16% | [4]; [16] -3% | [4]; at 11.0 µM 15% | [5]; at 1.2 µM 15% | [5]; at 3.7 µM 21% | [5]; [16] -9% | [5]; at 11.0 µM 20% | [6]; at 1.2 µM 4% | [6]; at 3.7 µM 4% | [6]; at 11.0 µM 12% | [6]; at 33.0 µM 15% | [7]; [16] -6% | [7]; [17] 7% | [8]; at 1.2 µM 8% | [8]; at 3.7 µM 1% | [8]; at 11.0 µM 30% | [9]; [16] 8% | [9]; [17] 35% | [10]; at 1.2 µM -6% | [10]; at 3.7 µM -5% | [10]; [16] -19% | [10]; at 11.0 µM -2% | [11]; at 1.2 µM -15% | [11]; at 3.7 µM 4% | [11]; at 11.0 µM 6% | [12]; at 1.2 µM 2% | [12]; at 3.7 µM 3% | [12]; at 11.0 µM 15% | [13]; at 1.2 µM 27% | [13]; at 3.7 µM 39% | [13]; at 11.0 µM 40% | [13]; at 33.0 µM 49% | [14]; [16] -7% | [15]; at 1.2 µM 18% | [15]; at 3.7 µM 23% | [15]; at 11.0 µM 26%
active: [1]; at 100.0 µM 98% | [2]; at 100.0 µM 98% | [3]; at 33.0 µM 99% | [3]; at 100.0 µM 99% | [4]; at 33.0 µM 83% | [4]; [17] 97% | [4]; at 50.0 µM 84% | [4]; at 100.0 µM 98% | [5]; at 33.0 µM 98% | [5]; [17] 98% | [5]; at 50.0 µM 91.3% | [5]; at 100.0 µM 98% | [6]; at 100.0 µM 97% | [7]; at 50.0 µM 88.8% | [8]; at 33.0 µM 96% | [8]; at 100.0 µM 96% | [9]; at 50.0 µM 87.5% | [10]; at 33.0 µM 97% | [10]; [17] 98% | [10]; at 50.0 µM 87.8% | [10]; at 100.0 µM 98% | [11]; at 33.0 µM 98% | [11]; at 100.0 µM 98% | [12]; at 33.0 µM 99% | [12]; at 100.0 µM 99% | [13]; at 100.0 µM 99% | [14]; [17] 98% | [14]; at 50.0 µM 89% | [15]; at 33.0 µM 77% | [15]; at 100.0 µM 98%
